FUS suppressor: FUS proteinopathy suppression in yeast | S. cerevisiae FUS-expressing, growth rescue, OD600, 24 h | Potency, µM (doses to about 76.6 µM), actives largely listed as activators | 390,000 compounds, 0.24% hits; further: nearly all actives have a fitted effect of over 55% in size
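Read-out: OD at 600 nm after 24hr at 30C, reporting rescue of FUS-induced yeast toxicity. Cells at OD 0.005 in galactose (2%) minimal medium; compounds tested in a dilution series; CP55940 titration from 92uM final as control.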
Abeta yeast res: restores growth of yeast expressing A-beta42 peptide. yeast expressing A-beta42, growth rescue, OD600, 48 h; response scale: 0% DMSO, 100% iron-clioquinol control. Potency, µM (doses to about 46.1 µM), usual class: activators. 410,000 compounds, 0.063% hits; further: nearly all actives have a fitted effect of over 55% in size
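Yeast A-beta toxicity model in growth medium with pinned compounds, 48 h at 30 C; growth read as absorbance at 600 nm. Normalized to FeCl3/clioquinol equimolar mix (positive) and DMSO (negative).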
aSyn yeast inh: inhibitors of alpha-synuclein toxicity in yeast; Yeast expressing alpha-synuclein, growth rescue, BacTiter-Glo, 24 h; Potency, µM (titrated, usually from 46.1 µM), most hits filed as activators; 370,000 compounds, 0.14% hits; further: nearly all actives have a fitted effect of over 65% in size
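Readout is rescue of growth in alpha-synuclein-expressing yeast, so inhibitors of toxicity appear as activators. Growth after 24 hr at 30 deg C in galactose medium is quantified by luminescence.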
TDP43 rescue: TDP-43 toxicity inhibition in yeast; TDP-43 expressing yeast growth rescue, BacTiter-Glo, 24 h; Potency, µM (series often up to 46.1 µM), hits mostly activators; 410,000 compounds, 1.8% hits; further: nearly all actives have a fitted effect of over 50% in size
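Galactose-induced TDP-43 yeast, OD600=0.02, compound pinned; 24 hr, 30 deg C; BacTiter-Glo luminescence for growth. Inhibitors of TDP-43 toxicity read as activators.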
Each line names hits and unclear results; the compound was inactive in the other large screens; ! = not confirmed by another sample. Rows were chosen to be rich in hits. Some 2.1% of all compounds tested hit in one or more screens of this group. The call rests on the fitted dose curve; in most records, active means well fitted curve in the direction sought with a large enough effect; inconclusive means small, poorly fitted or top-dose-only effect, or another doubt; inactive means no such curve, though single readings can be large; an effect the other way counts as inactive or inconclusive.

O=C(COC(=O)CCCOc1ccc(Cl)cc1Cl)NCc1ccc(F)cc1	Abeta yeast res inconclusive, TDP43 rescue 16µM
CCOc1ccccc1NC(=O)CSc1ccccc1	TDP43 rescue 14µM
Cc1cc(NC(=O)c2cc(-c3ccccc3C)nc3ccccc23)no1	none (no result: FUS suppressor)
Cc1ccc(NC(=O)Cc2ccc(-c3ccccc3)cc2)nc1	Abeta yeast res inconclusive, TDP43 rescue 7.1µM
COCCCN1C(=O)C(CC(=O)NC2CCCCC2)CC(C(=O)N(C)C)=C1C (stereo not drawn)	none
COc1ccc(-c2cc(C(=O)O)c(C)o2)cc1OC	TDP43 rescue 20µM (no result: aSyn yeast inh)
Cc1ccc(C2C(C#N)=C(N)Oc3cc(C)oc(=O)c32)o1 (stereo not drawn)	none
CC[C@H](CCCCCCCn1ccc2ccccc21)CCC(=O)N(c1ccccc1)c1ccccc1	none (no result: Abeta yeast res, aSyn yeast inh, TDP43 rescue)
Clc1ccccc1C1=Nn2c(nnc2-c2ccncc2)SC1	TDP43 rescue 11µM
COc1ccc(CC(=O)Nc2nc3c(s2)CC(C)CC3)cc1 (stereo not drawn)	Abeta yeast res inconclusive, TDP43 rescue 13µM (no result: aSyn yeast inh)
COC(=O)c1c(-c2ccccc2)[nH]c(-c2nccc3ccccc23)c1C(=O)OC	none
COc1cccc(NC(=O)C2=C(C)C(=O)OC23CCN(C(C)=O)CC3)c1	none (no result: aSyn yeast inh)
CCn1c2ccccc2c2nc3ccccc3nc21	TDP43 rescue 10µM
COc1ccc(-c2nc(C(=O)NCC3CCCO3)cc3c2[nH]c2ccccc23)cc1 (stereo not drawn)	FUS suppressor inconclusive
Cc1ccc(N(Cc2cccs2)C(=O)c2ccccc2Cl)cc1	none (no result: aSyn yeast inh)
CC(O)(c1cccc(F)c1)c1nc(-c2ccccc2)cs1 (stereo not drawn)	none
Cn1c(=O)cc(OCC(=O)NCc2cccs2)c2ccccc21	none
Cc1ccc(C(=O)/C=C/Nc2ccccc2C(N)=O)o1	aSyn yeast inh 11µM
COc1ccc2c(=O)c(-c3ccccc3)c(C)oc2c1	TDP43 rescue 11µM
CCC(O)c1cnc(OCc2ccccc2)nc1OCc1ccccc1 (stereo not drawn)	none
CC(C)Cn1c(=O)c2ccccc2n2c(CCC(=O)N3CCN(c4ccccc4)CC3)nnc12	none (no result: aSyn yeast inh)
Nc1ccc(N2CCN(c3ccccc3)CC2)c(F)c1	TDP43 rescue 22µM
CC1(C)c2ssc(=S)c2-c2ccccc2N1C(=O)CSC1=NCCS1	TDP43 rescue 35µM
CCN(CC)c1ccc(-n2nc3cc(C)c(NC(=O)c4ccccc4F)cc3n2)cc1	none (no result: aSyn yeast inh)
CCC1(C(=O)c2ccc(Cl)cc2)C2c3ccccc3OC(=O)C21C(=O)Nc1ccccc1 (stereo not drawn)	aSyn yeast inh 14.1µM (no result: FUS suppressor)
CCOc1ccc(Nc2ncnc3onc(-c4ccc(Cl)cc4)c23)cc1	TDP43 rescue 22µM (no result: aSyn yeast inh)
S=C1NCCc2ccc(Cl)cc2C1c1ccccc1 (stereo not drawn)	aSyn yeast inh inconclusive, TDP43 rescue 14µM
Oc1ccccc1-c1nc(NCC2CCCO2)c2ccccc2n1 (stereo not drawn)	TDP43 rescue 11.2µM
Cc1cc(C)nc(Nc2cccc(C(F)(F)F)c2)n1	TDP43 rescue inconclusive
COc1ccc(NC(=O)Nc2ccc(OCc3ccccc3)cc2)cn1	none
Cc1[nH]nc2c1-c1nc3ccccc3nc1C(C)(C)C2	TDP43 rescue 22µM
CN(Cc1ccccc1)S(=O)(=O)c1cccc(C(=O)OCc2cccc([N+](=O)[O-])c2)c1	none (no result: Abeta yeast res, aSyn yeast inh, TDP43 rescue)
C/C(N)=C(/C#N)C(=O)CSc1nnc(Nc2cccc(C)c2C)s1	none
O=C(/C=C/c1ccco1)NC(=S)Nc1ccccc1N1CCOCC1	TDP43 rescue 25µM
COc1cccc(-c2nn(-c3ccc(C)cc3)cc2C(=O)N(C)CC(=O)Nc2cccc(F)c2)c1	TDP43 rescue 22.4µM (no result: FUS suppressor)
O=C(N[C@H]1C/C=C\C[C@@H](CC(=O)N(CCO)Cc2ccccc2)C(=O)NC[C@H](c2ccccc2)OC1=O)OCC1c2ccccc2-c2ccccc21	FUS suppressor inconclusive
CCOc1ccc(-c2nc(N)ncc2-c2ccc(OC)cc2)c(O)c1	none (no result: FUS suppressor)
COc1ccc(C(C(=O)NC2CCCC2)n2c(CSCCOc3ccccc3)nc3ccccc32)cc1 (stereo not drawn)	FUS suppressor 17.8µM
CCOC(=O)C1CCCN(S(=O)(=O)c2cc(-c3cc(C)no3)ccc2C)C1 (stereo not drawn)	FUS suppressor inconclusive, TDP43 rescue 35µM (no result: aSyn yeast inh)
COc1ccc(C(=O)c2cnc3ccccc3c2-c2ccccc2)cc1	TDP43 rescue 35.5µM
COC(=O)C[C@H]1C[C@H]2c3cc(NC(=O)Cc4ccncc4)ccc3O[C@H]2[C@@H](CO)O1	TDP43 rescue inconclusive
CCN1C(=O)/C(=C\c2ccncc2)SC1=Nc1ccc(C)c(C)c1	TDP43 rescue 14.1µM (no result: FUS suppressor)
O=C1CC(O)(C(F)(F)F)Oc2c1ccc1ccccc21 (stereo not drawn)	aSyn yeast inh 13µM
O=C(CSc1nnc2ccc3ccccc3n12)Nc1ccccc1Cl	TDP43 rescue 18µM (no result: aSyn yeast inh)
CO/N=C1\CCn2c1c(C)c1ccccc12	none
c1ccc(Cc2nn3c(Cn4nnc5ccccc54)nnc3s2)cc1	none
COc1ccc(N=C(N)NC(=O)OCc2ccccc2)cc1	none (no result: Abeta yeast res, aSyn yeast inh, TDP43 rescue)
Cc1csc(NC(=O)c2cc3c(s2)CCCC3)n1	TDP43 rescue 28.2µM
O=C1c2ccccc2C(=O)N1c1cccc(N2C(=O)c3ccccc3C2=O)n1	none (no result: FUS suppressor, Abeta yeast res, TDP43 rescue)
O=S1(=O)c2ccc(N3CCC[C@H]3CO)cc2O[C@H]2CCN1C2	none (no result: Abeta yeast res, aSyn yeast inh, TDP43 rescue)
O=C(CSc1nc2c([nH]c3ccccc32)c(=O)n1-c1ccc(F)cc1)NCC1CCCO1 (stereo not drawn)	none (no result: aSyn yeast inh)
O=C(Nc1nccs1)c1ccc(CSc2ccccc2)o1	TDP43 rescue 11µM
Cc1oc(-c2ccccc2)nc1C(=O)N1CCN(c2ccc(F)cc2)CC1	TDP43 rescue 11µM
COC(=O)[C@]12C[C@H](CC(=O)N3CCN(C(=O)C4CC4)CC3)C(=O)N(Cc3cccc4ccccc34)C1=C[C@H](C1CCCC1)O[C@@H]2C	FUS suppressor 20µM (no result: Abeta yeast res, aSyn yeast inh, TDP43 rescue)
C=CCN=c1scc(-c2ccccc2)n1/N=C/c1ccccn1	Abeta yeast res inconclusive, TDP43 rescue 22µM!
COc1cccc(NC(=O)N2CCN(c3cccc(C)c3C)CC2)c1	TDP43 rescue 13µM
O=c1oc(CCCO)cc2ccc(C#Cc3ccsc3)cc12	none
CCN(CC)S(=O)(=O)c1ccc(N2CCOCC2)c(NC(=O)c2ccc(C#N)cc2)c1	FUS suppressor 28.2µM

Bioassay records deposited in PubChem by National Center for Advancing Translational Sciences (NCATS).
